According to PubChem BioAssay (NCATS):
Records with an inconclusive call do not appear. Activity calls are given as the source filed them. Calls come from the whole dose curve; as a rule, active = well fitted cell-killing curve with a large enough effect; inconclusive = small, poorly fitted or top-dose-only effect, or effect the other way; inactive = flat fitted curve, though single readings scatter.

Experiments:
Experiment in all cases: Primary qHTS to identify gynecologic anti-cancer compounds using libraries of approved drugs and bioactive compounds (AID 1345084); note: nearly all actives have a fitted effect of over 55% in size
C33A = details: Gynecologic cancer cell panel viability, ATPlite luminescence, 48 h; series mostly up to 57.5 µM
In short: (§1)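 Measured: luminescence after ATPlite addition (15 min, RT). Exposure: 48 h, 37 C, 5% CO2.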

CAOV3 = details: Gynecologic cancer cell panel viability, ATPlite luminescence, 48 h; series mostly up to 57.5 µM
In short: as §1

CASKI = details: Gynecologic cancer cell panel viability, ATPlite luminescence, 48 h; series mostly up to 57.5 µM
In short: as §1

Es-2 = details: Gynecologic cancer cell panel viability, ATPlite luminescence, 48 h; series mostly up to 57.5 µM
In short: as §1

HeLa = details: Gynecologic cancer cell panel viability, ATPlite luminescence, 48 h; series mostly up to 57.5 µM
In short: as §1

Hek293T = details: Gynecologic cancer cell panel viability, ATPlite luminescence, 48 h, control line for the selectivity index; series mostly up to 57.5 µM
In short: as §1

JEG-3 = details: Gynecologic cancer cell panel viability, ATPlite luminescence, 48 h; series mostly up to 57.5 µM
In short: as §1

OV90 = details: Gynecologic cancer cell panel viability, ATPlite luminescence, 48 h; series mostly up to 57.5 µM
In short: as §1

PA-1 = details: Gynecologic cancer cell panel viability, ATPlite luminescence, 48 h; series mostly up to 57.5 µM
In short: as §1

SKOV3 = details: Gynecologic cancer cell panel viability, ATPlite luminescence, 48 h; series mostly up to 57.5 µM
In short: as §1

Tov-21-G = details: Gynecologic cancer cell panel viability, ATPlite luminescence, 48 h; series mostly up to 57.5 µM
In short: as §1

Tov112D = details: Gynecologic cancer cell panel viability, ATPlite luminescence, 48 h; series mostly up to 57.5 µM
In short: as §1
% is set by controls: 0 for no effect and ±100 for the full control effect.

CC1CC(C(O)C(C)(C)O)OC2CC3(C)C4(C)CCC5C(C)(C)C(=O)CCC5(C)C4CCC3(O)C12O (stereo unspecified)
inactive: Potency (C33A) | Potency (CAOV3) | Potency (CASKI) | Potency (Es-2) | Potency (HeLa) | Potency (Hek293T) | Potency (JEG-3) | Potency (OV90) | Potency (PA-1) | Potency (SKOV3) | Potency (Tov-21-G) | Potency (Tov112D)

CN[C@@H]1[C@H](O[C@H]2[C@H](O[C@@H]3[C@@H](O)[C@H](O)[C@@H](N=C(N)N)[C@H](O)[C@H]3N=C(N)N)O[C@@H](C)[C@]2(O)C=O)O[C@@H](CO)[C@H](O)[C@H]1O
inactive: Potency (C33A) | Potency (CAOV3) | Potency (CASKI) | Potency (Es-2) | Potency (HeLa) | Potency (Hek293T) | Potency (JEG-3) | Potency (OV90) | Potency (PA-1) | Potency (SKOV3) | Potency (Tov-21-G) | Potency (Tov112D)

O=C(CCCCN1CCOCC1)Nc1ccc(-c2cccnc2)cc1
inactive: Potency (C33A) | Potency (CAOV3) | Potency (CASKI) | Potency (Es-2) | Potency (HeLa) | Potency (Hek293T) | Potency (JEG-3) | Potency (OV90) | Potency (PA-1) | Potency (SKOV3) | Potency (Tov-21-G) | Potency (Tov112D)

CC(=O)OCC1(O)CCC2C(COC3OC(CO)C(O)C(O)C3OC(=O)/C=C/c3ccc(O)cc3)=COC(OC(=O)CC(C)C)C21 (stereo unspecified)
inactive: Potency (C33A) | Potency (CAOV3) | Potency (CASKI) | Potency (Es-2) | Potency (HeLa) | Potency (Hek293T) | Potency (JEG-3) | Potency (OV90) | Potency (PA-1) | Potency (SKOV3) | Potency (Tov-21-G) | Potency (Tov112D)

Cc1nc2sc(C(=O)NCc3ccncc3)c(N)c2c(C)c1Cl
inactive: Potency (C33A) | Potency (CAOV3) | Potency (CASKI) | Potency (Es-2) | Potency (HeLa) | Potency (Hek293T) | Potency (JEG-3) | Potency (OV90) | Potency (PA-1) | Potency (SKOV3) | Potency (Tov-21-G) | Potency (Tov112D)

CC1(O)CCCC2(C)C1CCC13CC(CO)C(CCC12)C3 (stereo unspecified)
inactive: Potency (C33A) | Potency (CAOV3) | Potency (CASKI) | Potency (Es-2) | Potency (HeLa) | Potency (Hek293T) | Potency (JEG-3) | Potency (OV90) | Potency (PA-1) | Potency (SKOV3) | Potency (Tov-21-G) | Potency (Tov112D)

CC(=O)O[C@@H]1[C@@H](O)[C@H](C)O[C@@H](O[C@H]2[C@@H]3C=CO[C@@H](O[C@@H]4O[C@H](CO)[C@@H](O)[C@H](O)[C@H]4O)[C@@H]3[C@@]3(CO)O[C@@H]23)[C@@H]1OC(=O)/C=C/c1ccccc1
inactive: Potency (C33A) | Potency (CAOV3) | Potency (CASKI) | Potency (Es-2) | Potency (HeLa) | Potency (Hek293T) | Potency (JEG-3) | Potency (OV90) | Potency (PA-1) | Potency (SKOV3) | Potency (Tov-21-G) | Potency (Tov112D)

CC1OC(OCC2OC(OC3CCC4(C)C(CCC5(C)C4CC=C4C6CC(C)(C)CCC6(C(=O)OC6OC(CO)C(O)C(O)C6O)CCC45C)C3(C)CO)C(O)C(O)C2O)C(O)C(O)C1O (stereo unspecified)
inactive: activity change, negative = cytotoxicity (C33A) 10.1% [at 11.6 µM] | activity change, negative = cytotoxicity (CAOV3) 17.5% [at 11.6 µM] | activity change, negative = cytotoxicity (CASKI) 14.8% [at 11.6 µM] | activity change, negative = cytotoxicity (Es-2) 0.0336% [at 11.6 µM] | activity change, negative = cytotoxicity (HeLa) -1.23% [at 11.6 µM] | activity change, negative = cytotoxicity (Hek293T) -5.88% [at 11.6 µM] | activity change, negative = cytotoxicity (JEG-3) -1.04% [at 11.6 µM] | activity change, negative = cytotoxicity (OV90) -5.44% [at 11.6 µM] | activity change, negative = cytotoxicity (PA-1) -0.107% [at 11.6 µM] | activity change, negative = cytotoxicity (SKOV3) 24.6% [at 11.6 µM] | activity change, negative = cytotoxicity (Tov-21-G) 2.94% [at 11.6 µM] | activity change, negative = cytotoxicity (Tov112D) -1.29% [at 11.6 µM]

CCOC(=O)CCN(C(=O)c1ccc2c(c1)nc(CNc1ccc(C(=N)N)cc1)n2C)c1ccccn1
inactive: Potency (C33A) | Potency (CAOV3) | Potency (CASKI) | Potency (Es-2) | Potency (HeLa) | Potency (Hek293T) | Potency (JEG-3) | Potency (OV90) | Potency (PA-1) | Potency (SKOV3) | Potency (Tov-21-G) | Potency (Tov112D)

CC1OC(OC2C(O)C(OC3CCC4(C)C(CCC5(C)C4CC=C4C6CC(C)(COC7OC(CO)C(O)C(O)C7O)CC(O)C6(C)CCC45C)C3(C)C)OC(C(=O)O)C2O)C(O)C(O)C1OC1OCC(O)C(O)C1O (stereo unspecified)
inactive: activity change, negative = cytotoxicity (C33A) 5.66% [at 11.6 µM] | activity change, negative = cytotoxicity (CAOV3) -0.364% [at 11.6 µM] | activity change, negative = cytotoxicity (CASKI) -2.68% [at 11.6 µM] | activity change, negative = cytotoxicity (Es-2) 8.83% [at 11.6 µM] | activity change, negative = cytotoxicity (HeLa) 12.4% [at 11.6 µM] | activity change, negative = cytotoxicity (Hek293T) 11.9% [at 11.6 µM] | activity change, negative = cytotoxicity (JEG-3) 10.4% [at 11.6 µM] | activity change, negative = cytotoxicity (OV90) 0.532% [at 11.6 µM] | activity change, negative = cytotoxicity (PA-1) 13.5% [at 11.6 µM] | activity change, negative = cytotoxicity (SKOV3) 37.6% [at 11.6 µM] | activity change, negative = cytotoxicity (Tov-21-G) 6.66% [at 11.6 µM] | activity change, negative = cytotoxicity (Tov112D) 7.29% [at 11.6 µM]

C[C@@H]1O[C@@H](O[C@H]2[C@H](O[C@H]3[C@H](O)[C@@H](C(=O)O)O[C@@H](O[C@H]4CC[C@@]5(C)C(CC[C@]6(C)C5CC[C@]57OC[C@@]8(CCC(C)(C)CC85)[C@H](O)C[C@]76C)C4(C)C)[C@@H]3O[C@@H]3O[C@H](CO)[C@@H](O[C@@H]4OC[C@@H](O)[C@H](O)[C@H]4O)[C@H](O)[C@H]3O)O[C@H](CO)[C@H](O)[C@@H]2O)[C@H](O)[C@H](O)[C@H]1O (stereo partly specified)
inactive: activity change, negative = cytotoxicity (C33A) -0.321% [at 6.55 µM] | activity change, negative = cytotoxicity (CAOV3) 1.86% [at 6.55 µM] | activity change, negative = cytotoxicity (CASKI) 3.57% [at 6.55 µM] | activity change, negative = cytotoxicity (Es-2) -2.01% [at 6.55 µM] | activity change, negative = cytotoxicity (HeLa) 1.31% [at 6.55 µM] | activity change, negative = cytotoxicity (Hek293T) 4.69% [at 6.55 µM] | activity change, negative = cytotoxicity (JEG-3) 1.85% [at 6.55 µM] | activity change, negative = cytotoxicity (OV90) -19.1% [at 6.55 µM] | activity change, negative = cytotoxicity (PA-1) 5.43% [at 6.55 µM] | activity change, negative = cytotoxicity (SKOV3) 0% [at 6.55 µM] | activity change, negative = cytotoxicity (Tov-21-G) -4.6% [at 6.55 µM] | activity change, negative = cytotoxicity (Tov112D) 10.2% [at 6.55 µM]

C=C(C)[C@@H]1CC[C@]2(C)CC[C@]3(C)[C@H](CC[C@@H]4[C@@]5(C)CC[C@@H](O)C(C)(C)[C@@H]5CC[C@]43C)[C@@H]12
inactive: Potency (C33A) | Potency (CAOV3) | Potency (CASKI) | Potency (Es-2) | Potency (HeLa) | Potency (Hek293T) | Potency (JEG-3) | Potency (OV90) | Potency (PA-1) | Potency (SKOV3) | Potency (Tov-21-G) | Potency (Tov112D)

C[C@@H]1O[C@@H](O[C@H]2[C@H](O)[C@@H](O[C@@H]3O[C@H](CO)[C@@H](O)[C@H](O[C@@H]4O[C@H](CO)[C@@H](O)[C@H](O)[C@H]4O)[C@H]3O)[C@H](O[C@H]3CC[C@@]4(C)C(=CC[C@@H]5C4CC[C@@]4(C)C5C[C@@H]5OC6(CC[C@@](C)(CO[C@@H]7O[C@H](CO)[C@@H](O)[C@H](O)[C@H]7O)O6)[C@@H](C)[C@@H]54)C3)O[C@@H]2CO)[C@H](O)[C@H](O)[C@H]1OC1OC(CO)C(O)C(O)C1O (stereo partly specified)
inactive: activity change, negative = cytotoxicity (C33A) 0.138% [at 6.55 µM] | activity change, negative = cytotoxicity (CAOV3) 7.26% [at 6.55 µM] | activity change, negative = cytotoxicity (CASKI) -16.9% [at 6.55 µM] | activity change, negative = cytotoxicity (Es-2) -3.32% [at 6.55 µM] | activity change, negative = cytotoxicity (HeLa) -0.928% [at 6.55 µM] | activity change, negative = cytotoxicity (Hek293T) 3.68% [at 6.55 µM] | activity change, negative = cytotoxicity (JEG-3) 1.09% [at 6.55 µM] | activity change, negative = cytotoxicity (OV90) -1.64% [at 6.55 µM] | activity change, negative = cytotoxicity (PA-1) 10.2% [at 6.55 µM] | activity change, negative = cytotoxicity (SKOV3) -3.09% [at 6.55 µM] | activity change, negative = cytotoxicity (Tov-21-G) -0.0744% [at 6.55 µM] | activity change, negative = cytotoxicity (Tov112D) 5.26% [at 6.55 µM]
